# Source: PubChem BioAssay (The Scripps Research Institute Molecular Screening Center)
# MITF inh: human MITF inhibition, primary screen; AlphaScreen MITF homodimerization, bead proximity signal; AID 1259374; inhibition, % at 2.6 µM; 650,000 compounds, 0.91% hits; in the data active = inhibition above about 50%;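 also: 0% = vehicle wells with protein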
# FBW7 activator: activators of human E3 ligase FBW7; Q969H0; normalized activity (activation), % at 26.1 µM; 650,000 compounds, 0.13% hits; AlphaScreen FBW7–phospho-cyclin E peptide binding, activator screen; in the data active = normalized activity above about 1.9%;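 also: purified mutant Fbw7 with reduced substrate affinity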
# Target sequence (Q969H0 whole entry, looked up): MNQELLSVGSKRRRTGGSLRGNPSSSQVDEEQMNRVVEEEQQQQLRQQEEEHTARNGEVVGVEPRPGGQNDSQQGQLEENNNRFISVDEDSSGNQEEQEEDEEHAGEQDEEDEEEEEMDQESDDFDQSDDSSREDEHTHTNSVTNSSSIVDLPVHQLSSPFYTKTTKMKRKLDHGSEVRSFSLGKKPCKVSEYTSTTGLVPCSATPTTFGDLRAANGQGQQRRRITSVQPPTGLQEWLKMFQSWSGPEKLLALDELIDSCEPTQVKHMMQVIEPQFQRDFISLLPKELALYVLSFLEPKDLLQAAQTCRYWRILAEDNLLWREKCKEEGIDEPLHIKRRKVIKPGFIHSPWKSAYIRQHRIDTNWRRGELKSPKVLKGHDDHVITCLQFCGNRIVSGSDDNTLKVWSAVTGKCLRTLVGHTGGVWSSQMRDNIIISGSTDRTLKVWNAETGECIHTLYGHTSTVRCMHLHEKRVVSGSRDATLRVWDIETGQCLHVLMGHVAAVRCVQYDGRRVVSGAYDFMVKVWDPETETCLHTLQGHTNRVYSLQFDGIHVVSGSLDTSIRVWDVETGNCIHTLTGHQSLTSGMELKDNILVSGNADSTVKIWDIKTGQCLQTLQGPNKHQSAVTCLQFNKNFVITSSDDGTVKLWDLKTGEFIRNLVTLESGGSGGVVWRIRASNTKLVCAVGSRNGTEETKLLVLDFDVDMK
# TEAD-YAP inh: TEAD-YAP interaction inhibition. HEK-TIYL cells, TEAD-Gal4/YAP UAS-luciferase luminescence. inhibition, % at 9.12 µM. 640,000 compounds, 1.4% hits. AID 1259422; in the data active = inhibition above about 32%;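 also: 0% = median of test compound wells and 100% = reference inhibitor wells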
# GPR151 ag: human GPR151 activation; Q8TDV0; PathHunter beta-arrestin GPR151 cells, luminescence; activation, % at 11.2 µM; 650,000 compounds, 1% hits; AID 1508602; in the data active = activation above about 4.9%;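 also: 0% = median of compound wells and 100% = cells with positive control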
# Starred values were filed as active, the others as inactive; ! = not active in a repeat. The list is not random: actives were taken first. Their share in the collection is about 3.5%.
SMILES,MITF inh,FBW7 activator,TEAD-YAP inh,GPR151 ag
O=C(/C=C/Nc1ccc(Br)cc1)c1cccs1,-4,0,41*,-2
COc1ccccc1C(=O)NCCn1cc(SCC(=O)Nc2ccc(C)cc2)c2ccccc21,-2,0,1,0
COc1ccc(CCNC(=O)Nc2ccc(F)cc2F)cc1,1,0,-1,0
COc1ccc(-c2nc(C(N)=O)c3[nH]c(=O)n(-c4ccc(F)cc4)c3n2)cc1,-4,0,36*,0
COc1ccc(C2CC(=O)N(CC(=O)c3ccccc3)c3ccccc3S2)cc1OC (stereo not drawn),5,0,76*,2
NCC(O)c1ccc(O)c(O)c1 (stereo not drawn),77*!,0,8,0
Cc1ccc(C(Nc2cccc(C)n2)c2ccc3cccnc3c2O)cc1 (stereo not drawn),6,-1,76*,0
O=C(COc1cccc2ccc(N3CCOCC3)nc12)Nc1cccc(F)c1,1,0,34*,3
COc1cc(CNCc2cccc(OC)c2OC)cc(OC)c1,21,0,3,1
COc1ccc(COC(=O)C2=C(C)NC(=O)NC2c2ccc([N+](=O)[O-])cc2)cc1 (stereo not drawn),11,0,44*,0
COc1ccccc1C(=O)NCC(=O)N=Nc1c(O)[nH]c2ccccc12,13,0,2,0
COc1ccc(Cl)cc1NC(=O)CN1CCN(C)CC1,12,0,5,0
Cc1ccccc1Cn1nnc(C(=O)Nc2ccc(Br)cc2)c1N,7,0,-44,-1
CCOC(=O)c1[nH]c(C)c(C(=O)Nc2cc(C)ccc2OC)c1C,2,0,57*,2
O=C(N/N=C/c1ccc2c(c1)OCO2)Nc1ccc2nsnc2c1,5,0,1,0
c1ccc(-c2nnc(-c3ccccc3)o2)cc1,2,0,-34,-7
CCn1c(SCC(=O)Nc2cccc([N+](=O)[O-])c2)nnc1-c1ccccc1O,-3,0,32*,0
Cc1ccccc1NC(=O)c1c(NC(=O)c2cccs2)sc2c1CCCC2,-12,0,5,1
Cc1nc(N)sc1C(=O)N/N=C/c1c(F)cccc1Cl,1,0,-10,-2
CC(C)(C)c1ccc(-c2nc(-c3ccccc3)no2)cc1,0,0,77*,1
O=C(c1ccccc1)N1CCN(C(=O)c2cccnc2)CC1,8,0,14,1
COc1cc(CN2CCN(c3ccc([N+](=O)[O-])cc3)CC2)ccc1O,15,0,-6,0
COc1ccc(Nc2c3c4c(cccc4[nH]c2=O)C(=O)c2ccccc2-3)cc1,3,0,55*,1
CN(CC(=O)O)S(=O)(=O)c1cccc2nsnc12,-6,0,-8,0
CC(C)(Oc1ccc(Cl)cc1)C(=O)N1CCCC1,15,0,2,1
SMILES,MITF inh,FBW7 activator,TEAD-YAP inh,GPR151 ag
COc1cccc(C2=CC(c3cccc(OC)c3)n3nnnc3N2)c1 (stereo not drawn),-3,0,56*,1
CC(=O)Nc1cccc(N=Cc2cc(Cl)cc(Br)c2O)c1,-4,0,2,-1
Cc1ccc(C(=O)c2cc([N+](=O)[O-])ccc2N2CCN(C)CC2)cc1,18,0,51*,0
Clc1ccc(-c2cn3c4ccccc4nc3n2CCCNC2CCCCC2)cc1,-17,3.1*,-13,3
O=[N+]([O-])c1c(NCc2ccccc2)ccc2nonc12,6,0,-1,-1
c1ccc(Oc2cccc(CSc3nc4ccccc4[nH]3)c2)cc1,7,0,34*,-1
CCn1c2ccccc2c2nnc(SCC(=O)Nc3ccc(Br)cn3)nc21,5,0,9,1
Nc1c(Br)cc2c(c1Br)C(=O)c1ccccc1C2=O,-4,0,-25,-1
COc1ccc(/C=C2/SC(N3CCN(C(C)=O)CC3)=NC2=O)cc1OC,3,0,4,0
CCOC(=O)C1=C(C)N=c2s/c(=C\c3ccc(-c4cc([N+](=O)[O-])ccc4C)o3)c(=O)n2C1c1ccc(OC)c(OC)c1 (stereo not drawn),-3,0,15,-1
O=C(NC(=S)Nc1nc2ccccc2s1)c1ccccc1Cl,0,0,70*,-10
O=C(NCCCN1CCCC1=O)c1csc(Nc2ccc(C(F)(F)F)cc2)n1,10,0,-11,-1
COCCn1c(C)cc(C2=NNC(=Nc3cccc(C)c3)SC2)c1C,13,0,25,1
Cc1ccc(C2=Nn3c(nnc3-c3ccccc3C)SC2)cc1,1,0,60*,0
COc1ccc(-c2nc(C(N)=O)c3[nH]c(=O)n(-c4ccccc4OC)c3n2)cc1OC,19,0,32*,1
COc1cc2nc(C)n(C(=S)S)c2cc1OC,14,0,56*,0
C[n+]1ccccc1/C=C1\Sc2ccccc2N1CCCS(=O)(=O)O,24,2.5*,-2,-2
COc1ccccc1N1CCN(Cc2cc(Cl)c3cccnc3c2O)CC1,42,-1,32*,-3
CC(C)NC(=O)[C@@H]1C[C@@H](NCc2cccnc2)CN1Cc1ccc2ccccc2c1,-2,0,-15,0
Nc1nc(SCC(=O)NC2CCCCC2)nc2sc3c(c12)CCCC3,7,1,53*,-2
COc1ccc(C2CC(c3c(O)cc(C)oc3=O)=Nc3ccccc3S2)cc1O (stereo not drawn),7,0,62*,-2
Cc1ccc(S(=O)(=O)N2CCc3ccccc32)cc1[N+](=O)[O-],13,-1,56*,2
CCOC(=O)N1CCC(NS(=O)(=O)c2ccc3[nH]c4c(c3c2)CCCC4)CC1,9,0,57*,-1
COc1ccc(-c2nc(C(N)=O)c3[nH]c(=O)n(-c4cccc(Cl)c4)c3n2)cc1O,7,0,63*,1
C=CCSC1=C(C#N)C(c2ccncc2)C(C(=O)Nc2ccc(Cl)cc2)=C(C)N1 (stereo not drawn),-17,0,5,0
COc1cc(Nc2nc(Nc3ccc(N4CCOCC4)cc3)nc3c2ncn3C(C)C)cc(OC)c1OC,5,0,4,0
CC1(C)Cc2nc3sc4c(N5CCNCC5)ncnc4c3cc2CS1,15,0,44*,-1
Cc1ccc(C(=O)N/C(=C\c2ccc(F)cc2)C(=O)Nc2c(C)n(C)n(-c3ccccc3)c2=O)cc1,10,0,1,-2
CCCn1ncc(C(=O)N2CCCCC2c2nc3ccccc3[nH]2)c1C (stereo not drawn),-14,0,13,1
